# Source: PubChem BioAssay (NCATS)
# Several values for one entry are separate records, joined by “and”; a condition that tells them apart may be missing. Identical values can stand only once. Records with an inconclusive call do not appear. Where a call stands in place of a potency, no number is given. Values without a mark were called inactive. Activity calls are given as the source filed them. The call rests on the fitted dose curve; in most records, active means well fitted curve in the direction sought with a large enough effect; inconclusive means small, poorly fitted or top-dose-only effect, or another doubt; inactive means no such curve, though single readings can be large; an effect the other way counts as inactive or inconclusive. Where a SMILES comes first, the peptide text is derived from it. [ ]: non-standard residue; d: D form. ξ: configuration not given here. ξPhe(βξ-Me) = CC(c1ccccc1)C(N)C(=O)O; GABA = NCCCC(=O)O
# Tests used:
# OV90 = experiment: Primary qHTS to identify gynecologic anti-cancer compounds using libraries of approved drugs and bioactive compounds (AID 1345084); conditions: Gynecologic cancer cell panel viability, ATPlite luminescence, 48 h; series mostly up to 57.5 µM; further: nearly all actives have a fitted effect of over 55% in size; further: potency means the concentration at half of the fitted maximal effect
# Procedure, shortened: (§1)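 Cell viability after 48 h drug treatment, ATPlite luminescence readout; five doses.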
# PA-1 = experiment: as above; conditions: Gynecologic cancer cell panel viability, ATPlite luminescence, 48 h; series mostly up to 57.5 µM
# Procedure, shortened: as §1
# Tov-21-G = experiment: as above; conditions: Gynecologic cancer cell panel viability, ATPlite luminescence, 48 h; series mostly up to 57.5 µM
# Procedure, shortened: as §1
# Tov112D = experiment: as above; conditions: Gynecologic cancer cell panel viability, ATPlite luminescence, 48 h; series mostly up to 57.5 µM
# Procedure, shortened: as §1
# SKOV3 = experiment: as above; conditions: Gynecologic cancer cell panel viability, ATPlite luminescence, 48 h; series mostly up to 57.5 µM
# Procedure, shortened: as §1
# [1] = qHTS assay to identify inhibitors of the type 1 interferon - major histocompatibility complex class I in skeletal muscle: Counter screen cell viability and HiBit confirmation (AID 1347412); conditions: iHSKM muscle cells + IFN-b, HiBiT or CellTiter-Glo, 24 h; Viability; at 45.9 µM (top of the series); further: nearly all actives have a fitted effect of over 60% in size
# Procedure, shortened: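 HLA-B*08:01–HiBiT knock-in immortalized human myoblasts (C25cl48) stimulated with 4.0 ng/ml human IFN-beta and dosed with compound in a 12-point 1:3 titration (top final 46 uM). After 24 hrs at 37 C, HiBiT lytic luminescence or CellTiter Glo ATP read out.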
# astro = experiment: Drug repurposing screens with cells derived from glioblastoma tumor samples (AID 1345199); conditions: viability, ATP luminescence, 48 h; series mostly up to 45.9 µM; further: potency means the concentration at half of the fitted maximal effect; nearly all actives have a fitted effect of over 40% in size
# Procedure, shortened: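 Four patient lines of CD133+ GBM neurospheres were screened at several concentrations; hits were retested in those lines plus three slower-growing GBM lines, using 48-hour treatment and ATP-based viability.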
compound,measurement,setting,value
COC1=CC(=O)O[C@@H](/C=C/c2ccccc2)[C@@H]1O,Potency,OV90,inactive
same,Potency,PA-1,inactive
same,Potency,Tov-21-G,inactive
same,Potency,Tov112D,inactive
COc1cc(/C=C/C(=O)OC2CC(C)=C(C(=O)O)/C2=C/CO[C@@H]2O[C@H](CO)[C@@H](O)[C@H](O)[C@H]2O)ccc1O (stereo partly specified),Potency,OV90,inactive
same,Potency,PA-1,inactive
same,Potency,Tov-21-G,inactive
same,Potency,Tov112D,inactive
NS(=O)(=O)OC[C@@H]1C[C@@H](n2ccc3c(N[C@H]4CCc5ccccc54)ncnc32)C[C@@H]1O,Potency,OV90,inactive
same,Potency,PA-1,708 nM (active) and 1 µM (active)
same,Potency,SKOV3,10 µM (active)
same,Potency,Tov-21-G,501 nM (active) and 398 nM (active)
same,"activity change, negative = inhibition",[1],-12.3%
CC(=O)O[C@@H]1[C@H](O[C@@H]2OC[C@](O)(CO)[C@H]2O)[C@@H](O[C@@H]2O[C@@H](C)[C@H](O)[C@@H](O)[C@H]2O)[C@H](OC(=O)[C@]23CCC(C)(C)C[C@H]2C2=CCC4[C@@]5(C)C[C@H](O)[C@H](O[C@@H]6O[C@H](C(=O)O)[C@@H](O)[C@H](O)[C@H]6O)[C@@](C)(C(=O)O)C5CC[C@@]4(C)[C@]2(C)CC3)O[C@@H]1C (stereo partly specified),"activity change, negative = cytotoxicity",OV90,0.243% [at 11.6 µM]
same,"activity change, negative = cytotoxicity",PA-1,-6.11% [at 11.6 µM]
same,"activity change, negative = cytotoxicity",Tov-21-G,1.94% [at 11.6 µM]
same,"activity change, negative = cytotoxicity",Tov112D,2.89% [at 11.6 µM]
C=CCc1ccc(O[C@@H]2O[C@H](CO)[C@@H](O)[C@H](O)[C@H]2O)c(OC)c1,Potency,OV90,inactive
same,Potency,PA-1,inactive
same,Potency,Tov-21-G,inactive
same,Potency,Tov112D,inactive
CC[C@@H](c1ccc(F)c(F)c1)n1c(C(=O)OC)c(-c2ccno2)[nH]c1=S,Potency,OV90,inactive
same,Potency,PA-1,inactive
same,Potency,Tov-21-G,inactive
same,Potency,Tov112D,inactive
Cc1coc2c1CC1OC1(C)CCC1OC1(C)C2 (stereo unspecified),Potency,OV90,inactive
same,Potency,PA-1,inactive
same,Potency,Tov-21-G,inactive
same,Potency,Tov112D,inactive
CC1CCC2(C(=O)OC3OC(CO)C(O)C(O)C3O)CCC3(C(=O)O)C(=CCC4C5(C)CCC(OC6OC(C)C(O)C(O)C6O)C(C)(C)C5CCC43C)C2C1C (stereo unspecified),Potency,OV90,inactive
same,Potency,PA-1,inactive
same,Potency,Tov-21-G,inactive
same,Potency,Tov112D,inactive
Nc1nc(CC(=O)Nc2ccc(CCNCC(O)c3ccccc3)cc2)cs1 (stereo unspecified),Potency,OV90,inactive
same,Potency,PA-1,inactive
same,Potency,Tov-21-G,inactive
same,Potency,Tov112D,inactive
CC(C)CC1NC(=O)C(C(C)c2ccccc2)NC(=O)C(C(C)C)NC(=O)C(C)NC(=O)CCCNC(=O)C(Cc2c[nH]c3ccccc23)NC(=O)C(C)NC1=O (stereo not drawn) (cyclo([GABA]AV[ξPhe(βξ-Me)]LAW); configuration not given here),Potency,OV90,inactive
same,Potency,PA-1,inactive
same,Potency,Tov-21-G,inactive
same,Potency,Tov112D,inactive
CC(C)=CCC/C(C)=C/CC/C(C)=C/CC[C@]1(C)CCc2cc(O)cc(C)c2O1,Potency,OV90,inactive
same,Potency,PA-1,inactive
same,Potency,Tov-21-G,inactive
same,Potency,Tov112D,inactive
COc1ccc(C[C@H](N)C(=O)N[C@H]2[C@@H](O)[C@H](n3cnc4c(N(C)C)ncnc43)O[C@@H]2CO)cc1,Potency,OV90,3.16 µM (active)
same,Potency,PA-1,708 nM (active)
same,Potency,SKOV3,3.55 µM (active)
same,Potency,Tov-21-G,3.98 µM (active)
same,Potency,Tov112D,2 µM (active)
same,Potency,astro,3.16 µM (active)
